MITF inh – MITF inhibitors, primary screen, biochemical, AlphaScreen, human; Microphthalmia-associated transcription factor (Homo sapiens), O75030; AlphaScreen MITF homodimerization, bead proximity signal; inhibition, % at 2.6 µM; 650,000 tested, 0.91% active; AID 1259374, 2018; in the data active means inhibition above about 50%;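 further: 0% = vehicle wells with protein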
GPR151 ag – activators of human GPR151, primary screen, cell-based, PathHunter beta-arrestin, luminescence. 650,000 tested, 1% active. PathHunter beta-arrestin GPR151 cells. activation, % at 11.2 µM; in the data active means activation above about 4.9%;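 further: 0% = median of compound wells and 100% = cells with positive control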
Target sequence (Q8TDV0 whole entry, looked up): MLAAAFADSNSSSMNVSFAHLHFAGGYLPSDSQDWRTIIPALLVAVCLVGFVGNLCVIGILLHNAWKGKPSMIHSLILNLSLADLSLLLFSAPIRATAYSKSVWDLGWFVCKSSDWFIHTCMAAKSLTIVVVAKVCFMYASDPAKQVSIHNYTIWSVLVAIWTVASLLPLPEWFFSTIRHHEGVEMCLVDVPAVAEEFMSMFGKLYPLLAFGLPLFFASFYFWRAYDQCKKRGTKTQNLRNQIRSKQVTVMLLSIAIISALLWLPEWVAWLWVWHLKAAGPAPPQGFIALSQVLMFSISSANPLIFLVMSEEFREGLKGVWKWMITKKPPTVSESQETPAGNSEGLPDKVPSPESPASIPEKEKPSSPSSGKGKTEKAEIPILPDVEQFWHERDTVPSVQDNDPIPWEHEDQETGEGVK
FBW7 activator – FBW7 E3 ligase activators, primary screen, biochemical, AlphaScreen, human. normalized activity (activation), % at 26.1 µM. 650,000 tested, 0.13% active. AlphaScreen FBW7–phospho-cyclin E peptide binding, activator screen. F-box/WD repeat-containing protein 7 (Homo sapiens), Q969H0. AID 1259310, 2017; in the data active means normalized activity above about 1.9%;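 further: purified mutant Fbw7 with reduced substrate affinity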
TEAD-YAP inh – TEAD-YAP interaction inhibition, primary screen, TEAD-YAP interaction inhibitor project, luminescence, HEK-TIYL cells; TEAD-Gal4/YAP UAS-luciferase luminescence; inhibition, % at 9.12 µM; 640,000 tested, 1.4% active; AID 1259422, 2018; in the data active means inhibition above about 32%;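 further: 0% = median of test compound wells and 100% = reference inhibitor wells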
MITF confirm – MITF inhibitors, retest of hits, confirmation, biochemical, AlphaScreen, triplicate; 4,700 tested, 16% active; shares compounds with MITF inh; inhibition, % at 2.6 µM; AlphaScreen MITF homodimerization, biotin/His-MITF beads; AID 1259372, 2018;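 active means inhibition above a cutoff derived from the DMSO control wells, cut at about 28% in these data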;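 further: 0% = MITF dimer wells with DMSO only; inhibitors lower the bead chemiluminescence by keeping MITF from dimerizing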
AlphaScreen DR – AlphaScreen optical interference compounds, dose response, counter-screen, biochemical, HTS; shares compounds with MITF inh; AlphaScreen optical interference counterscreen, cell-free; IC50, µM; 480 tested, 6% active; call rule not given here
AS interf ctr – AlphaScreen optical interference compounds, counter-screen for MITF inhibitor project, biochemical, triplicate | shares compounds with MITF inh | LysRS AlphaScreen counterscreen, signal interference | inhibition, % at 2.6 µM | 4,700 tested, 7.6% active;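 active means inhibition above a cutoff derived from the DMSO control wells, cut at about 30% in these data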
Starred values were filed as active, the others as inactive; / = no result shown. Most compounds without a hit are left out; they make up all but 3.5% or so of the library.

SMILES	MITF inh	GPR151 ag	FBW7 activator	TEAD-YAP inh	MITF confirm	AS interf ctr	others
CCC(C)(C)NCC(=O)Nc1ccc(OC(F)(F)F)cc1	3	0	0	-10	/	/
Cc1nonc1N=NN(Cc1ccccc1)c1nonc1C	-3	0	0	-25	/	/
O=C(COC(=O)/C=C/c1ccco1)COC(=O)/C=C/c1ccco1	78*	-1	0	6	63*	-15	AlphaScreen DR=>7.1
O=C(c1ccc(Cl)cc1)c1conc1C(=O)c1cccs1	8	-1	0	8	/	/
O=C(CN1CCN(Cc2cccc3ccccc23)CC1)c1ccco1	67*	-1	0	-1	6	10
O=C(CNCCOCCO)N1c2ccccc2Sc2ccccc21	74*	1	0	12	6	7
COc1ccc(CCNC(=O)c2ccc3c(=O)n(Cc4ccc(Cl)cc4)c(=S)[nH]c3c2)cc1OC	-11	0	1	-1	/	/
CCOc1ccc(-n2c(=S)sc3c(=O)n(-c4ccc(C)cc4)c(SCC(=O)NC(C)CC)nc32)cc1 (stereo unspecified)	-5	-1	0	-8	/	/
CN(CCN1CCOCC1)C1CCN(C(=O)CNC(=O)/C=C/c2cccs2)CC1	62*	-1	0	7	1	13
CCN=C(NS(=O)(=O)c1ccc(F)cc1)c1ccccc1	13	1	0	3	/	/
CCOc1ccc(NC(=O)C2CCN(c3ccc(N4CCOCC4)nn3)CC2)cc1	-10	1	0	-2	/	/
CC1(C)CC(=O)C2=C(C1)Nc1ncnn1C2c1ccc(C(C)(C)C)cc1 (stereo unspecified)	2	-1	1	-5	/	/
O=C(c1ccc2ncsc2c1)N(CCN1CCOCC1)c1nc2c(Cl)cccc2s1	-2	0	0	-36	/	/
COc1ccccc1CNCc1cc(Br)ccc1OC	70*	-1	0	-2	-11	-5
O=C(CN1CCCCC1)Nc1c2c(nc3c1CCC3)CCCC2	71*	1	0	5	1	-3
FC(F)(F)c1ccccc1CN1CCN(Cc2ccc3ccccc3c2)CC1	83*	1	0	6	18	23
CCc1nc2ccccc2c(NC(=O)CN2CCN(CCO)CC2)c1C	69*	0	0	-1	7	10
NNC(=O)C1CCCN(Cc2cccc(Oc3ccccc3)c2)C1 (stereo unspecified)	54*	0	0	7	-5	-5
CCOC(=O)c1c(-c2ccc(OC)cc2)csc1NC(=O)CCCC(=O)O	-5	0	0	7	/	/
CN1CCC(N(C)Cc2ccc(Cl)cc2)CC1	53*	1	0	-11	-5	0
CC(=O)Nc1cccc(NCc2cc(Cc3ccccc3Cl)ccc2O)c1	12	0	0	-13	/	/
COc1ccc(CN2CCN(C(=O)CC(C)C)CC2)cc1Br	54*	-2	0	-4	4	15
CCS(=O)(=O)N1CCN(Cc2cc(OC)c(OC)cc2OC)CC1	37	2	0	6	/	/
O=C1NC2(CCN(C(=O)CC34CC5CC(CC(O)(C5)C3)C4)CC2)Nc2ccccc21	-8	2	0	12	/	/
COc1cccc(C(=O)N2CCN(Cc3cccc(Br)c3)CC2)c1	54*	-2	1	10	-3	-2
SMILES	MITF inh	GPR151 ag	FBW7 activator	TEAD-YAP inh	MITF confirm	AS interf ctr	others
Cc1ccc(OCCCCN2CCNCC2)c([N+](=O)[O-])c1	80*	0	-1	0	-18	2
CC(=O)c1cccc(NC(=O)/C(=C/c2ccco2)NC(=O)c2ccco2)c1	0	1	0	-10	/	/
Cc1ccc(S(=O)(=O)N2CCN(CCC#N)CC2)cc1	62*	3	0	5	-5	2
CCOC(=O)N1CCc2c(sc(NC(=O)c3ccc(S(=O)(=O)N4CCCCCC4)cc3)c2C(N)=O)C1	-7	1	0	-2	/	/
CCOC(=O)c1[nH]cnc1C(=O)N1CCOCC1	14	-1	0	4	/	/
Cc1ccc(S(=O)(=O)N2CCN(C(C)CC(=O)O)CC2)cc1 (stereo unspecified)	65*	-1	0	-15	-3	0
COc1ccc(S(=O)(=O)N2CCN(Cc3ccccc3[N+](=O)[O-])CC2)cc1	51*	0	0	-2	36*	8
CCOC(=O)c1cc(N2C(=O)C3C4C=CC(C4)C3C2=O)ccc1Cl (stereo unspecified)	59*	4	0	-7	55*	9	AlphaScreen DR=>6.5
C=CCNC(=O)Cn1nc(-c2ccccc2OC)ccc1=O	72*	0	0	-3	15	19
O=C1c2ccc([N+](=O)[O-])cc2C(=O)N1c1cc(Br)c(O)c(Br)c1	69*	0	0	6	75*	-30	AlphaScreen DR=>6.5
CC1CC(C)(C)N(C(=O)CN2CCN(C)CC2)c2ccccc21 (stereo unspecified)	81*	-2	1	12	5	14
Cc1ccc(C2NS(=O)(=O)N=C2N)cc1 (stereo unspecified)	52*	1	0	5	10	15
CCc1ccc(CN2CCN(C(=O)CC(C)C)CC2)cc1	58*	0	0	5	1	9
COc1ccc(C)cc1NC1CCCCC1	77*	2	0	-5	9	17
O=C(Nc1nnc(-c2ccc3c(c2)OCCO3)o1)c1ccc(C(=O)c2ccccc2)cc1	13	0	0	-1	/	/
CC1CCc2c(sc(NC(=O)CSc3ncnc4sc5c(c34)CCCC5)c2C#N)C1 (stereo unspecified)	-2	-2	0	7	/	/
CCOc1ccc(S(=O)(=O)Nc2cc(F)ccc2F)c2cccnc12	-17	0	0	-8	/	/
COc1ccc(-n2c(C)cc(/C=c3\sc4nc5ccccc5n4c3=O)c2C)cc1	2	-1	0	12	/	/
CN(CC(=O)Nc1ccccc1Cl)C(=O)CN1C(=O)NC2(CCCC2)C1=O	10	2	0	3	/	/
O=[N+]([O-])c1ccccc1CN1CCN(Cc2c[nH]c3ccccc23)CC1	62*	-1	0	11	6	-8
CCOc1cc(CN2CCN(Cc3c[nH]c4ccccc34)CC2)ccc1OC	60*	1	0	15	-8	0
CN(C)c1ccc(CN(C(=O)c2ccccc2[N+](=O)[O-])C2CCS(=O)(=O)C2)cc1 (stereo unspecified)	20	-1	0	-8	/	/
CCOC(=O)c1c(NC(=O)c2cc(-c3cccs3)on2)sc(C(C)=O)c1C	-9	0	0	-1	/	/

Screening results (PubChem)
